# Screening results: PubChem BioAssay, National Center for Advancing Translational Sciences (NCATS)
# Tau fibril FP: qHTS for Inhibitors of Tau Fibril Formation, Fluorescence Polarization; Microtubule-associated protein tau (Homo sapiens), P10636; K18 P301L tau heparin fibrillization, Alexa594 FP, 6 h; Potency, µM (highest dose often 57.7 µM), inactives show at the top dose activity, negative = inhibition, hits mostly inhibitors; 280,000 tested, 0.39% active; note: nearly all actives have a fitted effect of over 55% in size
# Target sequence (P10636 561-689 P618L limits assumed): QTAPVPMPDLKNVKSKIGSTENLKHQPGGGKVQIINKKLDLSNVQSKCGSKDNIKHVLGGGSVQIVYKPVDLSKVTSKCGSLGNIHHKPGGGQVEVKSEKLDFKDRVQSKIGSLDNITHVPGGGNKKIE
#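 Quantitative HTS format: compounds meet 15 uM recombinant K18 P301L tau and Alexa 594-tau tracer in 100 mM sodium acetate pH 7; 20 uM heparin triggers fibrillization at 37 C over 6 hr; FP gives the signal.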
# Tau ThT inhib: qHTS for Inhibitors of Tau Fibril Formation, Thioflavin T Binding. recombinant tau K18 P301L, heparin-induced fibrillization, ThT fluorescence. Potency, µM (series often up to 57.4 µM), without a hit: at the top dose activity, negative = inhibition, hits mostly inhibitors. 270,000 tested, 2.1% active. Microtubule-associated protein tau (Homo sapiens), P10636; note: nearly all actives have a fitted effect of over 55% in size
#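 Aggregation was driven by heparin (20 uM final) acting on recombinant tau […] bearing P301L in 100 mM sodium acetate pH 7; fibrils were detected with Thioflavin T.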
# NPSR antag: qHTS Assay for Antagonists of the Neuropeptide S Receptor: cAMP Signal Transduction; AID 1461, 2008; CHO-NPSR cells, cAMP TR-FRET, antagonist mode; 220,000 tested, 1% active; Potency, µM (highest dose often 38.3 µM), without a hit: at the top dose activity change, negative = inhibition, usual class: inhibitors; Q6W5P4; note: nearly all actives have a fitted effect of over 50% in size
# Target sequence (Q6W5P4 whole entry, looked up): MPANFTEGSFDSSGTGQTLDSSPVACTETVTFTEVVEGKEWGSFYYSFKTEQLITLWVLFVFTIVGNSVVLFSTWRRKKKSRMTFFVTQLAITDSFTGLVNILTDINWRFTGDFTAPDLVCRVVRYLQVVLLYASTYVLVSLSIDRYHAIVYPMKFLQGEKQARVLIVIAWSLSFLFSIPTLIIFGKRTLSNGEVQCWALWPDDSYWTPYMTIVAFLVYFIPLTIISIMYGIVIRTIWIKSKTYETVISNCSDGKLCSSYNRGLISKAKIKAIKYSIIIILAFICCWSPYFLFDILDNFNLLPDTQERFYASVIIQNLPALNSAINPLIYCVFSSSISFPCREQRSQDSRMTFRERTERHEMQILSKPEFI
# Tau fluor counter: Counterscreen qHTS for Inhibitors of Tau Fibril Formation, Fluorescence Polarization | tau K18 P301L (four-repeat tau fragment) Alexa594 fluorescence, heparin fibrillization | Potency, µM (series often up to 57.7 µM), inactives show at the top dose activity change, negative = decrease | 280,000 tested, 0.93% active; note: nearly all actives have a fitted effect of over 55% in size
#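 Human K18 P301L tau (15 uM unlabeled plus 0.24 uM Alexa 594-labeled, final) in 100 mM sodium acetate pH 7 was mixed with compound and 20 uM heparin and incubated 6 hr at 37 C.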
# HPGD inh: qHTS Assay for Inhibitors of HPGD (15-Hydroxyprostaglandin Dehydrogenase). purified HPGD, NADH fluorescence kinetic, PGE2 substrate. AID 894, 2007. 150,000 tested, 4.3% active. 15-hydroxyprostaglandin dehydrogenase [NAD(+)] (Homo sapiens), P15428. Potency, µM, without a hit: at the highest dose activity change, negative = inhibition, actives largely listed as inhibitors; active = well fitted inhibition curve with a large enough effect, not every such curve was filed as active; inconclusive = small, poorly fitted or top-dose-only effect, or another doubt; inactive = no such curve, though single readings can be large or run the other way
#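 20 nM HPGD preincubated 15 min at room temperature with compound in 50 mM Tris-HCl pH 8, 0.01% Tween 20. Started with 1 mM NAD+ and 30 uM prostaglandin E2; NADH fluorescence (360/450 nm) read 5 times over 30-s intervals, last minus first.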
# ALDH1A1 block: qHTS Assay for Inhibitors of Aldehyde Dehydrogenase 1 (ALDH1A1). Aldehyde dehydrogenase 1A1 (Homo sapiens), P00352. Purified ALDH1A1, NADH fluorescence, propionaldehyde substrate. Potency, µM (titrated, usually from 75.3 µM), for the others: at the top dose activity, negative = inhibition, actives largely listed as inhibitors. 220,000 tested, 7.3% active. AID 1030, 2008; active = well fitted inhibition curve with a large enough effect, not every such curve was filed as active; inconclusive = small, poorly fitted or top-dose-only effect, or another doubt; inactive = no such curve, though single readings can be large or run the other way;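 note: plate controls were no enzyme wells and a reference inhibitor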
# * marks the source's active call; other numbers are inactive results; ? = inconclusive; / = not tested or not shown; [ ] = dose if it differs, or a comment. In the library only some 9.5% were active in any assay of this set; here they are far more common. Unless noted, calls come from the whole dose curve; as a rule, active = well fitted curve in the direction sought with a large enough effect; inconclusive = small, poorly fitted or top-dose-only effect, or another doubt; inactive = no such curve, though single readings can be large; an effect the other way counts as inactive or inconclusive. Unless noted, % is set by controls: 0 for no effect and ±100 for the full control effect; potency is the fitted concentration of half-maximal effect.
SMILES,Tau fibril FP,Tau ThT inhib,NPSR antag,Tau fluor counter,HPGD inh,ALDH1A1 block
COc1ccc(C)cc1NC(=O)CN(c1cc(C(F)(F)F)ccc1Cl)S(C)(=O)=O,-7.5%,-7.8%,/,?,/,/
CCN(CC)c1ccc(/C=C2/SC(=O)N(C(C)C)C2=O)o1,-2.9%,17.8µM*,-43.2%,-18.5%,-20.2%,2.51µM*
NS(=O)(=O)c1ccc(CCNC(=O)c2ccc3c(c2)OCCO3)cc1,-11.7%,-16.8%,-1.8%,-7.3%,/,13.1%
Cc1ccccc1-c1nn2c(-c3ccccc3)nnc2s1,-5.9%,?,1.8%[7.67 µM],1.6%,28.2µM*,?
Cc1ccc(C(NC(=O)N2CCOCC2)=C(Cl)Cl)cc1F,-5.7%,-12.3%,-19.8%[46.1 µM],-8.1%,-14.8%,0.112µM*
COC(=O)c1cc(N=Nc2sc(N)nc2C)cc(C(=O)OC)c1,8.8%,15.8µM*,-2.2%,?,/,/
O=C(CCl)Nc1ccccc1Sc1ccccc1,1.4%,-9.6%,-14.9%[46.1 µM],-8.8%,-7.8%,3.98µM*
COc1ccc(-c2nn(C)c3sc(C(=O)Nc4cccc(F)c4)cc23)cc1OC,12.6µM*,-6.0%,/,?,/,/
COc1ccc(-c2csc(NC(=S)NC(=O)c3cccs3)n2)cc1Br,?,?,27.9%,-29.6%,/,2.5%
CN(C)Cc1ccccc1-c1ccc2ncnc(NC3CC3)c2c1,-2.8%,-8.1%,/,-7.2%,-28.0%,-4.1%
CN(C)N1C(N)=C(C#N)C(c2cccs2)C2=C1CC(C)(C)CC2=O (centres undefined),-3.3%,-3.4%,-15.2%,-11.7%,/,10µM*
COc1ccc(CCNC(=O)c2ccc3c(c2)N(Cc2cccc(Cl)c2)C(=O)CS3)cc1OC,-8.0%,-8.5%,/,-28.9%,/,/
CCN(CC)S(=O)(=O)c1ccc(N2CCOCC2)c(NC(=O)COc2ccccc2C#N)c1,3.9%,1.0%,-29.1%,-7.6%,/,12.6µM*
Oc1cccc(Nc2ccccc2)c1,/,/,/,/,-4.3%,-1.4%
COc1ccc(CNC(=O)C(c2ccco2)N(Cc2ccccc2)C(=O)Cc2cccs2)cc1 (centres undefined),-2.6%,-8.6%,?,0.3%,-12.1%,12.6µM*
CC(C)=CCc1c(O)ccc(C(=O)Cc2ccccc2)c1O,14.1µM*,-17.2%,-0.6%[46.1 µM],?,?,14.1%
CCOC(=O)CSc1nnc(-c2ccccc2)o1,-5.8%,-5.9%,-0.4%,-6.1%,-10.1%,-2.1%
O=C1CSC(=S)N1/N=C/c1ccc(Cl)c([N+](=O)[O-])c1,-1.2%,?,-13.6%,?,/,31.6µM*
COc1cc(-n2c(C)nc3cc(C(=O)N4CCOCC4)ccc32)cc(OC)c1OC,-1.2%,4.3%,3.1%[46.1 µM],5.7%,31.6µM*,2.0%
Cc1occc1C(=O)N/N=C/C=C/c1ccccc1[N+](=O)[O-],2.8%,?,-19.5%,-24.6%,/,-7.4%
O=C(O)CCn1cc(/C=C\C(=O)c2ccc(Cl)cc2)c(-c2cccc(Br)c2)n1,3.5%,?,?,-2.5%,25.1µM*,?
COc1ccc(N2C(=O)CC(Sc3ncccc3C(=O)O)C2=O)cc1 (centres undefined),-4.0%,-9.3%,-6.6%[46.1 µM],-6.0%,-4.1%,?
O=C(NNc1ccc([N+](=O)[O-])cc1)C1C2CCCCC21 (centres undefined),-10.3%,?,2.5%,-15.3%,-8.0%,25.1µM*
COc1ccc(C(=O)NC(=S)Nc2cc3oc4ccccc4c3cc2OC)cc1,-0.9%,-14.7%,19.2%,-10.7%,-8.8%,?
Cc1cc(-c2n[nH]c(=S)n2/N=C/c2cccs2)n[nH]1,7.7%,-11.5%,-5.0%,-7.0%,?,-5.7%
SMILES,Tau fibril FP,Tau ThT inhib,NPSR antag,Tau fluor counter,HPGD inh,ALDH1A1 block
O=S(=O)(CCSc1ccccn1)c1nc2ccccc2s1,-11.5%,?,11.0%[46.1 µM],-20.2%,-27.2%,0.224µM*
N#Cc1c(-c2ccccc2Cl)noc1/C=C/Nc1ccc(C(=O)O)cc1,12.6%,?,-27.2%,-27.6%,/,?
O=C(CCN1CCCCC1)c1ccccc1,8.2%,-4.9%,-10.4%[46.1 µM],3.5%,-21.4%,1.12µM*
CC(Oc1ccccc1)C(=O)Nc1ccc(C(=O)OCc2cc(=O)n3nc(C4CC4)sc3n2)cc1 (centres undefined),11.0%,-6.3%,/,-9.5%,/,/
CCOC(=O)c1ccc(N2C(=O)CC(NC3CCN(C(=O)c4cccc(Cl)c4)CC3)C2=O)cc1 (centres undefined),-1.2%,-11.4%,-22.3%[46.1 µM],-4.3%,-8.0%,12.6µM*
Cc1cc(C)cc(-c2nnc(SCC(=O)c3ccc4c(c3)OCCO4)o2)c1,-14.5%,-9.7%,-8.2%[46.1 µM],-3.1%,-5.4%,-1.6%
Cc1ccc(C(=O)Nc2ccc3c(c2)OCO3)cc1,2.8%,?,13.4%[46.1 µM],?,-6.2%,-14.6%
COc1ccccc1NS(=O)(=O)c1cc([N+](=O)[O-])ccc1N/N=C/c1c(C)[nH]c2ccccc12,?,3.16µM*,-24.8%[46.1 µM],6.31µM*[quencher],-13.8%,-3.4%
CSc1ccc(C(=O)C2CCCN(C(=O)CCCn3cncn3)C2)cc1 (centres undefined),-3.1%,-1.2%,-16.4%,-0.6%,/,15.8µM*
CCOc1ccc(NC(=O)CN(Cc2ccccc2)S(=O)(=O)c2ccc3nc(C)sc3c2)cc1,10.4%,-2.8%,/,-19.7%,/,/
Cc1cc(C)c(COCc2cc(/C=N/O)c(C)cc2C)cc1/C=N/O,-10.1%,?,?,-25.7%,14.1µM*,23.2%
CCCCn1c(SCC(=O)c2ccccc2)nc2ccsc2c1=O,-0.8%,-1.2%,-43.8%,-20.0%,-1.2%,7.08µM*
N#CC1=C(N)Oc2n[nH]c(-c3cccs3)c2C1c1cccs1 (centres undefined),-15.4%,28.2µM*,-8.6%[46.1 µM],?,-28.5%,-8.5%
C=CCN(C(=O)c1cccc(S(=O)(=O)N2CCN(C)CC2)c1)c1nc(-c2ccccc2)cs1,13.2%,?,-22.2%[46.1 µM],-21.1%,-21.0%,-14.8%
CCCSc1nc(-n2ncc(C#N)c2N)c2c3c(sc2n1)CCC(C)C3 (centres undefined),-7.1%,-17.6%,?,?,?,3.98µM*
